According to the supplement of paper PMC10849652:
Targets with a hit are over-represented here; the source holds about 8,800 in all. About 0.5% of all pairs of compound and target were hits.

Compound: C[C@H](C1=CC=C(C=C1)C(=O)NC2=C3C=CNC3=NC=C2)N
Assay: log2 fold change, soluble protein after heating vs DMSO (PISA); higher = thermal stabilisation; K562 lysate, 10 uM; active = over 0.2 and 3.5 SD of the protein, either way, in both replicates (recomputed)
How it was run: (§1)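 Pellets of K562 cells were dounce-homogenised in PBS pH 7.4 with 1 mM MgCl2, and the crude extract was held at 1 mg/mL protein for a 30 min treatment with 10 μM compound. Aliquots were heated for 3 min over 48°C-58°C and pooled before NP-40 was added to 0.5% at 4°C. The supernatant from 21,000xg for 90 min was quantified by TMTpro 16plex LC-MS/MS with channel sums equalised. Values are reported from duplicates as log-two fold change in thermal stability relative to solvent controls.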

UniProt Q16539, sequence (Q16539 whole entry, looked up): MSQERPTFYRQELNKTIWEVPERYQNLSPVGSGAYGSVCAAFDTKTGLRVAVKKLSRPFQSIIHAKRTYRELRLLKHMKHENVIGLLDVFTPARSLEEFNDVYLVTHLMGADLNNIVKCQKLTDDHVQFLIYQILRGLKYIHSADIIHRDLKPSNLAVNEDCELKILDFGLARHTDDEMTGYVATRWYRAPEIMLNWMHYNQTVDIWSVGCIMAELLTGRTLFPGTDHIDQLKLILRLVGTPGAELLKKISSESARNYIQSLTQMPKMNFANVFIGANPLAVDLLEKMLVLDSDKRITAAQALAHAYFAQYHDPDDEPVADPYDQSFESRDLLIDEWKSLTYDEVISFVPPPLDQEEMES
UniProt Q15013, sequence (Q15013 whole entry, looked up): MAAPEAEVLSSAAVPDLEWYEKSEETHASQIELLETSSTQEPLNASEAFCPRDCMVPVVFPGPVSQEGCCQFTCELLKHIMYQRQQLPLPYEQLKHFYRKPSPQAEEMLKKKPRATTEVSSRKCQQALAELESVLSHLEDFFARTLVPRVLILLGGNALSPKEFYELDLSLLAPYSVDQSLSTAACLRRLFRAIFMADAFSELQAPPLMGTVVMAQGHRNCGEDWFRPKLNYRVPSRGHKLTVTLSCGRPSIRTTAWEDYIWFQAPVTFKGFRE
UniProt O95297, sequence (O95297 whole entry, looked up): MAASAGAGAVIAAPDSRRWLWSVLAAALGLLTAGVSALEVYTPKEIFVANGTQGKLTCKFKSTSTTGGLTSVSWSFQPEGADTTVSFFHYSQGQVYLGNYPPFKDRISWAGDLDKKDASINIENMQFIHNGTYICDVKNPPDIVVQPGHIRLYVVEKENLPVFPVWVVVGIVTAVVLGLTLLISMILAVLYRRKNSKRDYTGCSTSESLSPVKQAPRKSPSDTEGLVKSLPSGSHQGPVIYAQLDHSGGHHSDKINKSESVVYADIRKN
UniProt P08473, sequence (P08473 whole entry, looked up): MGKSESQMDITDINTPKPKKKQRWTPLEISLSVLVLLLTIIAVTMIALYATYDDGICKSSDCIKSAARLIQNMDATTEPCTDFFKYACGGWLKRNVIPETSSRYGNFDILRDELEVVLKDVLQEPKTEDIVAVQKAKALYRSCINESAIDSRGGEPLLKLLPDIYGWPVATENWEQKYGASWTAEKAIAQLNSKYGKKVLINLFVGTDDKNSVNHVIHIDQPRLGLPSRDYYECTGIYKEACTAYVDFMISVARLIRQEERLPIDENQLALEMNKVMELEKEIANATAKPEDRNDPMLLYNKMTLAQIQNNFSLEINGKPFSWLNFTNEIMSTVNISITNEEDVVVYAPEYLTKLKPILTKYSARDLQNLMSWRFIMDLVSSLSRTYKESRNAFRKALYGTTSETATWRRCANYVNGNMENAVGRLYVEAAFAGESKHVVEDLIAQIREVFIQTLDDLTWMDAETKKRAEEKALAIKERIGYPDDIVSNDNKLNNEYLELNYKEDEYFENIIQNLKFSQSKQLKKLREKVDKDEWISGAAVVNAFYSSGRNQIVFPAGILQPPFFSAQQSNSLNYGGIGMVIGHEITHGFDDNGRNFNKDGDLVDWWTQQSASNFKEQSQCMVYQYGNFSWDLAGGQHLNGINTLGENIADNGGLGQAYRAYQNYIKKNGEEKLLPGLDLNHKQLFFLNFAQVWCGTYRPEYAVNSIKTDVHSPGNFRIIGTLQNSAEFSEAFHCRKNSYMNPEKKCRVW
UniProt Q9BV79, sequence (Q9BV79 whole entry, looked up): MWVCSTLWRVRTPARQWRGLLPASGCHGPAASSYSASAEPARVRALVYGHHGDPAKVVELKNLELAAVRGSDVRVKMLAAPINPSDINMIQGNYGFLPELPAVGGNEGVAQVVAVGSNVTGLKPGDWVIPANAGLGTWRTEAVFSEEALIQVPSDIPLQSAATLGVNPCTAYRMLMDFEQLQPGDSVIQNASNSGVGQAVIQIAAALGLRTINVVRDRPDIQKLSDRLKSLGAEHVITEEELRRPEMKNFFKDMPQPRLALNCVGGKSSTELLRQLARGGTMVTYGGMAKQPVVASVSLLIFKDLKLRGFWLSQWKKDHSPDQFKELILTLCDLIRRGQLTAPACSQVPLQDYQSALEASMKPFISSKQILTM
UniProt Q15334, sequence (Q15334 whole entry, looked up): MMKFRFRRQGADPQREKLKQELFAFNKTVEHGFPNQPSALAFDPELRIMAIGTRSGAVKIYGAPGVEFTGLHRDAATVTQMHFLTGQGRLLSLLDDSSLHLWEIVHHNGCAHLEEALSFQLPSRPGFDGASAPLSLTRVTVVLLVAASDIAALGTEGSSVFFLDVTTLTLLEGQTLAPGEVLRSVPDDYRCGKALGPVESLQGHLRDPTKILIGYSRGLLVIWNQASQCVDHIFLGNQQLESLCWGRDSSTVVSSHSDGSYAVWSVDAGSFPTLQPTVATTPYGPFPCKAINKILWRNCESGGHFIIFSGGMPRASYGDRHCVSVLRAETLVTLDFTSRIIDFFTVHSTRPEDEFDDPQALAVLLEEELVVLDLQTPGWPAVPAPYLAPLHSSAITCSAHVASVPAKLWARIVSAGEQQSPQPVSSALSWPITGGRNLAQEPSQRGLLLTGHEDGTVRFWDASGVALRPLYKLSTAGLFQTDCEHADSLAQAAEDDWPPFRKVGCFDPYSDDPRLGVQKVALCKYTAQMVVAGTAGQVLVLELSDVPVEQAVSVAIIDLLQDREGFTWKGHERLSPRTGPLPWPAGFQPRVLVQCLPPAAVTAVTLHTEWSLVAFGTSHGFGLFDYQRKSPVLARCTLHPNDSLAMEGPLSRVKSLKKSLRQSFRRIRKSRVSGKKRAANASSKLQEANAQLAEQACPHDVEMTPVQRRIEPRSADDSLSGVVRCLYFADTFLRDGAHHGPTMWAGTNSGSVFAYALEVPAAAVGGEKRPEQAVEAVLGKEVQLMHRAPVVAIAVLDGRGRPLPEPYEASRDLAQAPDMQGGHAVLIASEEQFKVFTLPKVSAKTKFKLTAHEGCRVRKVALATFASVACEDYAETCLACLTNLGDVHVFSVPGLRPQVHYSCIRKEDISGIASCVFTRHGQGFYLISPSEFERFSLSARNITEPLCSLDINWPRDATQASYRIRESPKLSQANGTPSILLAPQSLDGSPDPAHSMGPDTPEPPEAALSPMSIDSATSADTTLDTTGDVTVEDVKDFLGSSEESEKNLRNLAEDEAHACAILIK
UniProt O14733, sequence (O14733 whole entry, looked up): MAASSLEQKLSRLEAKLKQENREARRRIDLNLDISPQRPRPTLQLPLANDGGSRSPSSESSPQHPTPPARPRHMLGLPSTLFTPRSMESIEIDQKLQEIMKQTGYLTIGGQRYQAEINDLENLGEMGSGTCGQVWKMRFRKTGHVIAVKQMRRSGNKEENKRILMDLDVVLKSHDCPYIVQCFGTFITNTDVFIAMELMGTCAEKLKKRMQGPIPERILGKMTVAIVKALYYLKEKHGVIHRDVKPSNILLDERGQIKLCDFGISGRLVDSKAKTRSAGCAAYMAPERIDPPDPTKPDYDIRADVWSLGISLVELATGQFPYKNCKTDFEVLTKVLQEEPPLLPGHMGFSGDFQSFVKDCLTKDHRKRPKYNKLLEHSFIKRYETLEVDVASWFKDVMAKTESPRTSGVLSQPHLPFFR
UniProt Q9GZY8, sequence (Q9GZY8 whole entry, looked up): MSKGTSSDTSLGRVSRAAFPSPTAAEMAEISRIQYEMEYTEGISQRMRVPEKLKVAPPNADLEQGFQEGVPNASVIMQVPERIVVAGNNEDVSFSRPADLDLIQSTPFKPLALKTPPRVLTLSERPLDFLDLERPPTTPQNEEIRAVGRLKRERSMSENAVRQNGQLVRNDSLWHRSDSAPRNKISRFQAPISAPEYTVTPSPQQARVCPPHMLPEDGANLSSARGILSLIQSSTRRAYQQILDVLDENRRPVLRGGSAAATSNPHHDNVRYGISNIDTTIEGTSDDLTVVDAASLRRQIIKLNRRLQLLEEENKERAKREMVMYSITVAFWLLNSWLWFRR
UniProt O95202, sequence (O95202 whole entry, looked up): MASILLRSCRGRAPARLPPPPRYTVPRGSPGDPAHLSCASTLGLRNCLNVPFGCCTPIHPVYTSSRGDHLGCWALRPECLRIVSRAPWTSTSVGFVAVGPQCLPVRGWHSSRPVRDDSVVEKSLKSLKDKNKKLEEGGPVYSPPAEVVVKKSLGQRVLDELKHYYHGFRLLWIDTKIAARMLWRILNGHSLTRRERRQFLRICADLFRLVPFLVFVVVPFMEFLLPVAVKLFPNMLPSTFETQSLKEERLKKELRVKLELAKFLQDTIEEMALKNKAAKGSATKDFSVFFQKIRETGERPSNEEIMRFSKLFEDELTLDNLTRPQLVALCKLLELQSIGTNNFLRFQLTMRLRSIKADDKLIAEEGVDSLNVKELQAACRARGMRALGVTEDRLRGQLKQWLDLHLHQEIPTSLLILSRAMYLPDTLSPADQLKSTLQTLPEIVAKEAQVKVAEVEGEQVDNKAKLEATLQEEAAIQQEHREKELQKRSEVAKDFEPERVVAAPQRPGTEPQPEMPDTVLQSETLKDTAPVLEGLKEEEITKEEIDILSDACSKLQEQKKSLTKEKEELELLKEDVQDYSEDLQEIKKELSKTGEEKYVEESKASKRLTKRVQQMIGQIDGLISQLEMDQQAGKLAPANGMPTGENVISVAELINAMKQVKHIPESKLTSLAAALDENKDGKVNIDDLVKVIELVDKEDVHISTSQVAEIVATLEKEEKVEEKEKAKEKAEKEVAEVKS
UniProt P48059, sequence (P48059 whole entry, looked up): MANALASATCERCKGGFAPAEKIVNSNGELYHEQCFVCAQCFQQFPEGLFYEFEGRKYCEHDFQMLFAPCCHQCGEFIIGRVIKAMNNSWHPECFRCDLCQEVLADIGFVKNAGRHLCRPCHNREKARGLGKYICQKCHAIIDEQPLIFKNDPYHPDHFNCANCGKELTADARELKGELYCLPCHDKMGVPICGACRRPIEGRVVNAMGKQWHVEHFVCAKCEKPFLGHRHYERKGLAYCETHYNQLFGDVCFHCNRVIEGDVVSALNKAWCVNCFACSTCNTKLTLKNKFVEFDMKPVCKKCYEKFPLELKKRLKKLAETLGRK

Target	log2 fold change
MAD2L1BP isoform 3 (UniProt Q15013)	0.022 (inactive)
MORF4L1 isoform 2 (UniProt Q9UBU8)	-0.058 (inactive)
MCUB (UniProt Q9NWR8)	0.187 (inactive)
LPIN1 isoform 7 (UniProt Q14693)	-0.069 (inactive)
MECR (UniProt Q9BV79)	-0.11 (inactive)
MPZL1 (UniProt O95297)	0.132 (inactive)
MAPK14 (UniProt Q16539)	-0.034 (inactive)
MAPK1 (UniProt P28482)	-0.004 (inactive)
MARCHF6 (UniProt O60337)	-0.073 (inactive)
KMT2A isoform 3 (UniProt Q03164)	0.091 (inactive)
MAP3K4 (UniProt Q9Y6R4)	0.064 (inactive)
MRPL19 (UniProt P49406)	-0.094 (inactive)
MFF isoform 2 (UniProt Q9GZY8)	-0.239 (active)
METTL21A (UniProt Q8WXB1)	-0.083 (inactive)
MRPL35 (UniProt Q9NZE8)	-0.207 (inactive)
LETM1 (UniProt O95202)	0.015 (inactive)
MAP7D3 (UniProt Q8IWC1)	-0.055 (inactive)

Target	log2 fold change
KIF4A (UniProt O95239)	0.012 (inactive)
MLH1 (UniProt P40692)	-0.035 (inactive)
LEPROT (UniProt O15243)	-0.019 (inactive)
MAP2K2 (UniProt P36507)	0.207 (inactive)
LIMS1 isoform 3 (UniProt P48059)	-0.045 (inactive)
LAMP1 (UniProt P11279)	-0.496 (active)
KLC4 isoform 3 (UniProt Q9NSK0)	0.019 (inactive)
MAP2K7 isoform 4 (UniProt O14733)	0.081 (inactive)
LIG4 (UniProt P49917)	-0.064 (inactive)
MAPKAPK3 (UniProt Q16644)	0.034 (inactive)
MAPK3 (UniProt P27361)	-0.021 (inactive)
KLHL36 (UniProt Q8N4N3)	-0.075 (inactive)
MME (UniProt P08473)	0.037 (inactive)
MAP4K5 (UniProt Q9Y4K4)	0.013 (inactive)
MAP2K5 (UniProt Q13163)	0.013 (inactive)
MAPK14 isoform 2 (UniProt Q16539)	0.222 (inactive)
LLGL1 (UniProt Q15334)	0.263 (active)

Compound: C[C@H](Nc1ncnc2nc[nH]c12)c1cc2cccc(Cl)c2c(=O)n1-c1ccccc1 [duvelisib]
Assay: as above
How it was run: as §1

Target	log2 fold change
MAD2L1BP isoform 3 (UniProt Q15013)	0.048 (inactive)
MORF4L1 isoform 2 (UniProt Q9UBU8)	0.021 (inactive)
MCUB (UniProt Q9NWR8)	-0.018 (inactive)
LPIN1 isoform 7 (UniProt Q14693)	-0.097 (inactive)
MECR (UniProt Q9BV79)	0.007 (inactive)
MPZL1 (UniProt O95297)	0.001 (inactive)
MAPK14 (UniProt Q16539)	-0.026 (inactive)
MAPK1 (UniProt P28482)	0.004 (inactive)
MARCHF6 (UniProt O60337)	0.103 (inactive)
KMT2A isoform 3 (UniProt Q03164)	0.013 (inactive)
MAP3K4 (UniProt Q9Y6R4)	-0.017 (inactive)
MRPL19 (UniProt P49406)	-0.026 (inactive)
MFF isoform 2 (UniProt Q9GZY8)	0.022 (inactive)
METTL21A (UniProt Q8WXB1)	0.131 (inactive)
KLHL12 isoform 2 (UniProt Q53G59)	0.084 (inactive)
MRPL35 (UniProt Q9NZE8)	-0.054 (inactive)
LETM1 (UniProt O95202)	-0.018 (inactive)
MAP7D3 (UniProt Q8IWC1)	-0.068 (inactive)
KIF4A (UniProt O95239)	-0.029 (inactive)

Target	log2 fold change
MLH1 (UniProt P40692)	0.016 (inactive)
MAP2K2 (UniProt P36507)	0.012 (inactive)
MINDY1 isoform 3 (UniProt Q8N5J2)	0.051 (inactive)
LIMS1 isoform 3 (UniProt P48059)	-0.023 (inactive)
LAMP1 (UniProt P11279)	0.005 (inactive)
KLC4 isoform 3 (UniProt Q9NSK0)	0.029 (inactive)
MAP2K7 isoform 4 (UniProt O14733)	-0.048 (inactive)
LIG4 (UniProt P49917)	0.022 (inactive)
KRIT1 (UniProt O00522)	-0.001 (inactive)
MAPKAPK3 (UniProt Q16644)	-0.038 (inactive)
MAPK3 (UniProt P27361)	-0.01 (inactive)
KLHL36 (UniProt Q8N4N3)	-0.02 (inactive)
MCMBP isoform 2 (UniProt Q9BTE3)	-0.03 (inactive)
MME (UniProt P08473)	0.066 (inactive)
MAP4 isoform 5 (UniProt P27816)	0.159 (inactive)
MAP4K5 (UniProt Q9Y4K4)	-0.021 (inactive)
MAP2K5 (UniProt Q13163)	0.152 (inactive)
MAPK14 isoform 2 (UniProt Q16539)	-0.026 (inactive)
LLGL1 (UniProt Q15334)	0.096 (inactive)
